# Measurements reported in the supplement of paper PMC9135407.
# “And” between values parts separate entries of the source, which are not always exact repeats. Identical values can stand only once. Counter-ions that a name gives are not always drawn. About 620 (11%) of roughly 5,800 compounds showed activity. The sample as a whole holds a higher share of actives than the screen did. Unmarked numbers belong to inactive results.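 Rule for the calls: active = score above a cut-off or among the top three wells of a plate; in these data no inactive exceeds 0.85.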
# Tested on: primary human hepatic stellate cells (donor 1)
# Test: scaled lipid accumulation score (0 = DMSO-like, 1 = nortriptyline-like); higher = stronger HSC inactivation (lipid re-accumulation), active = hit call of the paper
# Details: 48 h
# [1] = library stock concentration: 3.33 mM
# [2] = library stock concentration: 10 mM
# [3] = library stock concentration: 1 mM
# [4] = library stock concentration: 80 uM
# [5] = library stock concentration: 400 uM
# [6] = library stock concentration: 2 mM
smiles,measurement,setting,value
O=C1NCCc2[nH]c(-c3ccnc(-c4cnc5ccccc5c4)c3)cc21 [MK-2 Inhibitor III],scaled lipid accumulation score,[1],≤ 0
C=C[C@H]1CN2CC[C@H]1C[C@H]2[C@H](O)c1ccnc2ccc(OC)cc12 [Quinine],scaled lipid accumulation score,library stock concentration: 6.2 mM,0.205
C=C[C@H]1CN2CC[C@H]1C[C@H]2[C@H](O)c1ccnc2ccc(OC)cc12 [Quinine sulfate],scaled lipid accumulation score,library stock concentration: 4.7 mM,0.308
same,scaled lipid accumulation score,[2],≤ 0 and 0.364
C=C[C@H]1CN2CC[C@H]1C[C@H]2[C@H](O)c1ccnc2ccc(OC)cc12 [Quinine HCl Dihydrate],scaled lipid accumulation score,[1],0.077
same,scaled lipid accumulation score,[2],0.31
CC(C)[C@H](N)C(=O)OCC(CO)OCn1cnc2c(=O)nc(N)[nH]c21 (some centres not stated),scaled lipid accumulation score,[2],0.228
CCCCCCC[C@H](O)/C=C/[C@H]1[C@H](O)CC(=O)[C@@H]1C/C=C\CCCC(=O)O [20-ethyl Prostaglandin E2],scaled lipid accumulation score,[3],≤ 0
CC(CCCO)C1CCC2C3C(O)CC4CC(=O)CCC4(C)C3CC(O)C12C (configuration not stated) [3-keto Petromyzonol],scaled lipid accumulation score,[3],≤ 0
CN(C)CCOC(=O)COc1ccc(Cl)cc1 [Meclofenoxate hydrochloride],scaled lipid accumulation score,,≤ 0
same,scaled lipid accumulation score,[2],≤ -0.027
CN(C)CCOC(=O)COc1ccc(Cl)cc1 [Centrophenoxine hydrochloride],scaled lipid accumulation score,[2],0.032
CN(C)CCOc1ccc(/C(=C(/CCCl)c2ccccc2)c2ccccc2)cc1 [Toremifene],scaled lipid accumulation score,library stock concentration: 4.9 mM,0.264
CN(C)CCOc1ccc(/C(=C(/CCCl)c2ccccc2)c2ccccc2)cc1 [Toremifene Citrate],scaled lipid accumulation score,[1],0.112
CN(C)CCOc1ccc(/C(=C(/CCCl)c2ccccc2)c2ccccc2)cc1,scaled lipid accumulation score,[2],≤ 0
CC/C(=C(\c1ccccc1)c1ccc(OCCN(C)C)cc1)c1ccccc1 [Tamoxifen citrate],scaled lipid accumulation score,,0.372
same,scaled lipid accumulation score,library stock concentration: 3.5 mM,0.611
same,scaled lipid accumulation score,library stock concentration: 5.4 mM,0.421
same,scaled lipid accumulation score,[2],0.253 and 0.681 and 0.432
CN(C)CCOC(=O)COc1ccc(Cl)cc1 [Meclofenoxate (Centrophenoxine) HCl],scaled lipid accumulation score,[1],≤ 0
same,scaled lipid accumulation score,[2],0.043
CC/C(=C(\c1ccccc1)c1ccc(OCCN(C)C)cc1)c1ccccc1 [Tamoxifen],scaled lipid accumulation score,[2],0.674 and 0.394
same,scaled lipid accumulation score,library stock concentration: 13.5 mM,0.777
CN(C)CCOc1ccc(/C(=C(/CCCl)c2ccccc2)c2ccccc2)cc1.O=C(O)CC(O)(CC(=O)O)C(=O)O,scaled lipid accumulation score,[2],0.946 (active)
CC/C(=C(\c1ccccc1)c1ccc(OCCN(C)C)cc1)c1ccccc1 [Tamoxifen Citrate],scaled lipid accumulation score,[1],0.368
same,scaled lipid accumulation score,[2],0.579
OCCOc1ccc(/C(=C(/CCCl)c2ccccc2)c2ccccc2)cc1 [Ospemifene],scaled lipid accumulation score,[1],0.069
same,scaled lipid accumulation score,[2],0.171
CN(C)CCOc1ccc(C(=C(CCCl)c2ccccc2)c2ccccc2)cc1.O=C(O)CC(O)(CC(=O)O)C(=O)O [Toremifene Citrate],scaled lipid accumulation score,[2],1.23 (active)
O=C(O)CSCC(=O)NC1CCSC1=O (configuration not stated),scaled lipid accumulation score,[2],≤ 0
O=C(O)CSCC(=O)NC1CCSC1=O (configuration not stated) [Erdosteine],scaled lipid accumulation score,[1],≤ 0
same,scaled lipid accumulation score,[2],≤ 0
CC(C)OC(=O)CCC/C=C/C[C@@H]1[C@@H](/C=C/[C@H](O)CCc2ccccc2)[C@H](O)C[C@@H]1O,scaled lipid accumulation score,[3],≤ 0
C1CNCCN1 [Piperazine],scaled lipid accumulation score,[2],≤ 0
same,scaled lipid accumulation score,library stock concentration: 23.2 mM,0.066
O=C(O)CCCCC(CCSCc1ccccc1)SCc1ccccc1 (configuration not stated),scaled lipid accumulation score,[1],≤ 0
same,scaled lipid accumulation score,[2],≤ 0
CCCC[C@@H](C=O)NC(=O)[C@H](CC(C)C)NC(=O)[C@H](CC(C)C)NC(C)=O,scaled lipid accumulation score,library stock concentration: 13 mM,0.811
CC(C)c1ccc(NC(=O)Cn2cnc3c2c(=O)n(C)c(=O)n3C)cc1,scaled lipid accumulation score,[1],≤ 0
same,scaled lipid accumulation score,[2],≤ 0
CCCCC/C=C\C/C=C\CCCCCCCC(=O)OCC [Linoleic Acid ethyl ester],scaled lipid accumulation score,[3],≤ 0
OCCCNc1cc(-c2ccnc(Nc3cccc(Cl)c3)n2)ccn1 [listing 1 of 2 here],scaled lipid accumulation score,[2],0.957 (active)
COc1ccc(Nc2nccc(NCCO)n2)cc1 [Cardiogenol C hydrochloride],scaled lipid accumulation score,[2],≤ 0
OCCCNc1cc(-c2ccnc(Nc3cccc(Cl)c3)n2)ccn1 [listing 2 of 2 here],scaled lipid accumulation score,[4],0.137
same,scaled lipid accumulation score,[5],0.324
same,scaled lipid accumulation score,[6],0.587
COc1ccc(Nc2nccc(NCCO)n2)cc1 [Cardiogenol C (hydrochloride)],scaled lipid accumulation score,[3],≤ 0
C[C@@]1(c2cc(-c3cncnc3)c(F)cc2F)CCSC(N)=N1,scaled lipid accumulation score,[1],≤ 0
same,scaled lipid accumulation score,[2],≤ 0
"CCCCCCCCCCC/C=C\C/C=C\CCCC(=O)O [Eicosa-5,8-dienoic acid (20:2 n-12)]",scaled lipid accumulation score,[3],≤ -0.021
Cc1nc2n(c(=O)c1CCN1CCC(c3noc4cc(F)ccc34)CC1)CCCC2O (configuration not stated) [Paliperidone],scaled lipid accumulation score,[2],0.223
COc1cc(C(C)=O)ccc1OCCCN1CCC(c2noc3cc(F)ccc23)CC1,scaled lipid accumulation score,[2],0.933 (active)
COc1cc(C(C)=O)ccc1OCCCN1CCC(c2noc3cc(F)ccc23)CC1 [Iloperidone],scaled lipid accumulation score,[1],0.045
same,scaled lipid accumulation score,[2],0.477
C[Se]CC[C@H](N)C(=O)O,scaled lipid accumulation score,[2],≤ 0
COc1ccc(N(C(=O)Nc2c(C)cccc2C)c2cc(Nc3ccc(N4CCN(C)CC4)cc3)ncn2)c(OC)c1,scaled lipid accumulation score,[4],≤ -0.016
same,scaled lipid accumulation score,[5],0.184
same,scaled lipid accumulation score,[6],0.849
Cc1ccc(-c2ccc3c(ccc4sc5c(c43)NC[C@@H](C)NC5=O)n2)cn1 [listing 1 of 2 here],scaled lipid accumulation score,[2],1.28 (active)
Cc1ccc(-c2ccc3c(ccc4sc5c(c43)NC[C@@H](C)NC5=O)n2)cn1 [listing 2 of 2 here],scaled lipid accumulation score,[4],≤ -0.001
same,scaled lipid accumulation score,[5],≤ -0.001
same,scaled lipid accumulation score,[6],0.744
CN(C)CC(c1ccc(O)cc1)C1(O)CCCCC1 (configuration not stated) [Desvenlafaxine],scaled lipid accumulation score,[1],≤ 0
same,scaled lipid accumulation score,[2],≤ -0.001
CN(C)CC(c1ccc(O)cc1)C1(O)CCCCC1 (configuration not stated),scaled lipid accumulation score,[2],≤ 0
CN(C)CC(c1ccc(O)cc1)C1(O)CCCCC1 (configuration not stated) [Desvenlafaxine Succinate],scaled lipid accumulation score,[1],≤ 0
same,scaled lipid accumulation score,[2],≤ -0.001
